A selection: hits, their analogues and other compounds. The true share with any hit is near 12%.
FMDV inh: blocks foot and mouth disease virus; FMDV antiviral cell-based qHTS; Potency, µM (doses to about 57.9 µM), for the others: at the top dose activity change, negative = inhibition, most hits filed as inhibitors; 410,000 compounds, 1.2% hits; AID 1159524; calls by dose curve; tested in HEK293T cells; also: read-out not given here; potency is read from the fitted curve at half-maximal effect; % is scaled to controls: 0 for no effect and ±100 for the full control effect; nearly all actives have a fitted effect of over 45% in size
CHX counter: counter-screen hit for Shiga toxin inhibitors, cycloheximide; 300,000 compounds, 12% hits; cell reporter, cycloheximide protein synthesis inhibition counterscreen; max response, %; in the data active = max response mostly above about 13%, no sharp cut-off; inactive = mostly below about 14%; also: read at 38.3 µM for the half of the compounds with a filed dose; 0% is about no effect
Sm TGR inh: S. mansoni TGR enzyme inhibition; AID 485364; purified TGR, DTNB reduction, TNB absorbance 405 nm; Potency, µM (series often up to 114 µM), without a hit: top-dose activity change, negative = inhibition, actives largely listed as inhibitors; 360,000 compounds, 3% hits; active = well fitted inhibition curve with a large enough effect; inconclusive = small, poorly fitted or top-dose-only effect; inactive = no such curve, though single readings can be large or run the other way; also: potency is read from the fitted curve at half-maximal effect; % is scaled to controls: 0 for no effect and ±100 for the full control effect; nearly all actives have a fitted effect of over 60% in size
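TGR 20 nM + NADPH 100 uM (dispensed conc.), cpd preinc 15 min RT; start with NADPH (500 uM addition) then DTNB (15 mM addition). Kinetic TNB absorbance, 405 nm filter. Four-parameter Hill fit across titration.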
Shiga toxin inh: inhibitors of Shiga toxin in Vero cells; 290,000 compounds, 9.2% hits; AID 2315; inhibition, % at 38.7 µM; Vero cells, Shiga toxin protein synthesis inhibition reporter; in the data active = inhibition mostly above about 28%, no sharp cut-off; inactive = mostly below about 43%; also: 0% is about no effect
* = called active by the depositor.

Screening Cc1cccc(C(=O)N2CCCC(CCC(=O)N3CCN(c4ccccn4)CC3)C2)c1C (stereo not drawn) returned FMDV inh inconclusive, CHX counter -1, Sm TGR inh -18% and Shiga toxin inh 2.
For NC(=O)COC(=O)c1cc(-c2ccco2)nc2ccccc12 the results were FMDV inh -25%, CHX counter 2, Sm TGR inh 3.2µM* and Shiga toxin inh -10.
`COC(=O)CSc1nc2cc3c(cc2cc1C)OCO3` gave FMDV inh -15%, CHX counter 27*, Sm TGR inh -35% and Shiga toxin inh 55*.
CC(C)c1ccc(CNc2ccc3c(c2)ncn3C)cc1 was read as FMDV inh 15%, CHX counter 60*, Sm TGR inh 5% and Shiga toxin inh 104*.
`O=C(Cc1ccccc1Nc1c(Cl)cccc1Cl)OCO/N=[N+](\[O-])N1CCCC1` gave CHX counter 11 and Shiga toxin inh 19.
`COc1cc(NC(=O)C/C(C)=N/NC(=O)c2ccccn2)c(OC)cc1Cl` gave FMDV inh 30%, CHX counter 44*, Sm TGR inh -2% and Shiga toxin inh 72*.
COc1ccc(C(=O)Sc2ccc(C)cc2)cc1OC was read as FMDV inh 0%, CHX counter 34*, Sm TGR inh 2% and Shiga toxin inh 77*.
CCCNC(=O)Cn1c(=O)c2cccn2c2cccnc21 was read as FMDV inh -1% and Sm TGR inh -8%.
Screening CCN(CC)c1ccc(NS(=O)(=O)c2cc(-c3onc(C)c3C)ccc2OC)c(C)c1 returned FMDV inh 3% and Sm TGR inh inconclusive.
`Cc1ccsc1/C=N/Nc1ccc(F)cc1F` gave FMDV inh 46%, CHX counter 44*, Sm TGR inh -1% and Shiga toxin inh 91*.
Screening COc1ccc(-c2ccc3ccccc3n2)cc1 returned FMDV inh -15%, CHX counter 41*, Sm TGR inh 0% and Shiga toxin inh 71*.
Screening c1ccc(CN2OCC3Cn4c(nc5ccccc54)C32)cc1 (stereo not drawn) returned FMDV inh -13%, CHX counter -3, Sm TGR inh -31% and Shiga toxin inh -4.
Screening O=C(Nc1ccccc1)N1CCN(Cc2ccc3c(c2)OCO3)CC1 returned FMDV inh -19%, CHX counter -4, Sm TGR inh -4% and Shiga toxin inh -14.
COc1ccc(NC(=O)CSc2nnc(-c3ccco3)c(-c3ccco3)n2)cc1OC was read as FMDV inh -8%, CHX counter 4, Sm TGR inh 5.6µM* and Shiga toxin inh 1.
`O=C(NC1CCCC1)C(c1cccs1)N(C(=O)c1ccco1)c1ccc2c(c1)OCCO2` (stereo not drawn) gave FMDV inh -2%, CHX counter 15*, Sm TGR inh -36% and Shiga toxin inh 52*.
Screening CCn1cc(C(=O)NCC(C)C)c(=O)c2cc(F)c(N3CCN(C(=O)c4ccco4)CC3)cc21 returned FMDV inh -15%, CHX counter -2, Sm TGR inh 1% and Shiga toxin inh -4.
Screening CN(C)C(=O)COc1ccc(Br)cc1 returned FMDV inh -4%, CHX counter -2, Sm TGR inh -4% and Shiga toxin inh -2.
`CCN(c1cccc(C)c1)S(=O)(=O)c1nnc(NC(=O)c2ccccc2Cl)s1` gave FMDV inh -15% and Sm TGR inh 79µM*.
Screening CC(=O)Cn1ncc(Br)c(Br)c1=O returned FMDV inh inconclusive, CHX counter 0 and Shiga toxin inh -16.
CCC(c1ccccc1)c1nc(-c2ccccn2)no1 (stereo not drawn) was read as FMDV inh 16%, CHX counter 4, Sm TGR inh 9% and Shiga toxin inh 46.
Cc1cccc(N2C(=O)CS(=O)(=O)C23C(=O)N(C)c2ccccc23)c1 (stereo not drawn) was read as FMDV inh -15% and Sm TGR inh 6%.
For O=C(CC1C(=O)NCCN1Cc1ccoc1)NCCc1ccc(Cl)cc1 (stereo not drawn) the results were FMDV inh -2%, CHX counter 3, Sm TGR inh inconclusive and Shiga toxin inh 9.
Screening Cc1cc(C)n(-c2ccnc3cc(Cl)ccc23)n1 returned FMDV inh 19%, CHX counter 18*, Sm TGR inh 0% and Shiga toxin inh -2.
Screening CC(C)c1ccc(S(=O)(=O)c2cn(CC(=O)Nc3ccc(F)cc3)c3ccccc3c2=O)cc1 returned FMDV inh -18% and Sm TGR inh -1%.
